The values below come from PubChem BioAssay (NCI).

The panel holds about 83,000 compounds, 20% with a hit somewhere; the sample as a whole holds those more often.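 Activity criterion: percent growth below 10, measured after cells in 96-well plates were exposed to a single compound concentration for 48 hours.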 Values without a mark were called inactive. The source made the active and inactive calls.

Among the test systems are HCT-15 colon; SNB-75 CNS; SNB-19 CNS; U251 CNS; PC-3 prostate; SK-MEL-5 melanoma; UACC-62 melanoma; LOX IMVI melanoma; SK-MEL-28 melanoma; EKVX NSCLC; SN12C renal; UO-31 renal; ACHN renal; CAKI-1 renal; A498 renal; CCRF-CEM leukemia; MOLT-4 leukemia; SK-MEL-2 melanoma; TK-10 renal.
Holding throughout (assay): NCI-60 one-dose screen, 48 h (100 = growth as untreated, 0 = no growth, -100 = all killed)
What all share (details): 10 µM unless noted

Consider `COc1cc(NC(C)CCCN)c2nc(C)ccc2c1Oc1ccc(F)cc1` (configuration not stated), for which the growth is 71.2% with HCT-15 colon; 64.6% in the test on SNB-75 CNS; 78.8% with SNB-19 CNS; 73.2% in the test on U251 CNS; 63.9% in the test with PC-3 prostate; 86.2% with SK-MEL-5 melanoma. Further, the growth with UACC-62 melanoma is 81.9%; in the test on LOX IMVI melanoma it was 51%; with SK-MEL-28 melanoma, 97.8%; in the test with EKVX NSCLC it was 75.1%; with SN12C renal it was 69.9%; in the test with UO-31 renal, 45.4%. In addition, the growth was 84.6% in the test on ACHN renal; 75.9% in the test with CAKI-1 renal; 60.4% in the test with A498 renal; 78.2% in the test on CCRF-CEM leukemia; 63.1% in the test with MOLT-4 leukemia.
Take `c1cc[n+](Cc2ccnc3ccccc23)cc1`: the growth is 64.3% in the test with HCT-15 colon; 53.6% in the test with SNB-75 CNS; 103% in the test on SNB-19 CNS; 80.8% in the test with PC-3 prostate; 107% in the test with SK-MEL-5 melanoma; 104% in the test with UACC-62 melanoma. The growth in the test on LOX IMVI melanoma was 90.8%; in the test on SK-MEL-28 melanoma it was 104%; in the test with SN12C renal, 102%; in the test with UO-31 renal, 73.6%; with ACHN renal it was 94.2%; in the test with CAKI-1 renal, 91.1%. For the same compound, the growth in the test with MOLT-4 leukemia is 108%.
As to `CCCCOP(=O)(OCCCC)C(C(=O)OCC)C(CC(=O)OCC)C(=O)OCC` (configuration not stated), the growth is 86.4% with HCT-15 colon; 59.9% in the test with SNB-75 CNS; 100% in the test with SNB-19 CNS; 88.6% with PC-3 prostate; 109% in the test with SK-MEL-5 melanoma; 105% with UACC-62 melanoma. The growth in the test with LOX IMVI melanoma is 109%; in the test on SK-MEL-28 melanoma, 104%; with SN12C renal, 100%; in the test on UO-31 renal, 91.9%; with ACHN renal, 93.2%; with CAKI-1 renal, 98.4%. The growth in the test with A498 renal is 97.8%; in the test with MOLT-4 leukemia, 109%.
For `COc1ccc2c(c1)c(CC(=O)[Se]C)c(C)n2C(=O)c1ccc(Cl)cc1`, the growth in the test on HCT-15 colon is 14.9%; with SNB-19 CNS, 24%; in the test with U251 CNS, 14.9%; in the test with PC-3 prostate, 24.2%; in the test on SK-MEL-5 melanoma, -63.9% (active); in the test on UACC-62 melanoma, 33.6%. Also, the growth in the test with LOX IMVI melanoma is -69.5% (active); in the test on SK-MEL-28 melanoma, -7.85% (active); with SK-MEL-2 melanoma, 12.4%; with EKVX NSCLC, -26.7% (active); in the test on SN12C renal, -4.23% (active); in the test with UO-31 renal, 14.7%. The growth is -58.4% (active) in the test on TK-10 renal; 10.4% in the test with ACHN renal; -35.1% (active) with CAKI-1 renal; 13% in the test with CCRF-CEM leukemia; 6.33% (active) with MOLT-4 leukemia.
Consider `Cc1ccc(NC(=O)c2sc3nc4c(cc3c2N)C(=O)CCC4)cc1`, for which the growth was 58.6% in the test with HCT-15 colon; 86.3% in the test with SNB-75 CNS; 72.2% in the test with SNB-19 CNS; 86.6% in the test on U251 CNS; 73.2% in the test with PC-3 prostate; 53.2% in the test on SK-MEL-5 melanoma. The growth with UACC-62 melanoma was 69.2%; in the test on LOX IMVI melanoma, 93.1%; in the test on SK-MEL-28 melanoma, 84.8%; with SN12C renal it was 87.8%; in the test on UO-31 renal, 84.8%; with ACHN renal, 89.9%. For the same compound, the growth was 56.6% in the test on CAKI-1 renal, -3.97% (active) in the test on A498 renal, 70.9% with CCRF-CEM leukemia and 95.9% with MOLT-4 leukemia.
`COc1cc(/C=C\C(C)=N\Nc2ccccc2)ccc1O`: the growth with HCT-15 colon was 75.4%; in the test with SNB-75 CNS, 98.7%; with SNB-19 CNS, 103%; in the test on U251 CNS it was 90.5%; in the test with PC-3 prostate, 67.2%; with SK-MEL-5 melanoma, 95%. In addition, the growth in the test on LOX IMVI melanoma was 73.1%; with SK-MEL-28 melanoma, 120%; in the test on SK-MEL-2 melanoma it was 92.5%; with EKVX NSCLC, 94.1%; in the test on SN12C renal it was 92.6%; with UO-31 renal it was 66%. In addition, the growth was 94.5% with TK-10 renal; 97.6% in the test with ACHN renal; 82.3% in the test with CAKI-1 renal; 110% in the test on A498 renal; 30.7% in the test on CCRF-CEM leukemia; 70.9% in the test on MOLT-4 leukemia.
Consider `OCCN1CCN(CCCN2c3ccccc3Sc3ccc(C(F)(F)F)cc32)CC1`, for which the growth is 18.3% with HCT-15 colon; 46.3% in the test on SNB-75 CNS; 62.7% in the test on SNB-19 CNS; 20.4% in the test with PC-3 prostate; -93.3% (active) with SK-MEL-5 melanoma; -55.5% (active) with UACC-62 melanoma. Besides, the growth with LOX IMVI melanoma is -41.6% (active); in the test on SK-MEL-28 melanoma it was -86.6% (active); with SK-MEL-2 melanoma it was 8.96% (active); in the test on EKVX NSCLC, 47.2%; in the test with SN12C renal, 43.6%; in the test on UO-31 renal, 32.5%. The growth in the test on TK-10 renal is 4.29% (active); in the test with CAKI-1 renal, 25.7%; in the test with A498 renal it was 44.5%; with CCRF-CEM leukemia, 29.7%; in the test with MOLT-4 leukemia, -16% (active).
`Nc1nc2c(c(=O)[nH]1)C1(C(=O)Nc3ccccc31)c1c(nc(N)[nH]c1=O)N2`: the growth in the test with HCT-15 colon was 105%; in the test with SNB-75 CNS, 91.5%; in the test with SNB-19 CNS, 104%; in the test on PC-3 prostate it was 103%; in the test on UACC-62 melanoma, 103%; in the test on LOX IMVI melanoma, 98.2%. For the same compound, the growth was 112% in the test with SK-MEL-28 melanoma; 104% with EKVX NSCLC; 103% in the test with SN12C renal; 86.7% with UO-31 renal; 105% with ACHN renal; 102% in the test on CAKI-1 renal. Besides, the growth in the test on A498 renal was 108%; with CCRF-CEM leukemia it was 105%; with MOLT-4 leukemia it was 90%.
